Data taken from PubChem BioAssay.
Results with a measured potency or affinity are listed apart. Records with an inconclusive call do not appear. Active and inactive are the calls of the source. Unless noted, no rule for the calls is given here.

Experiments:
[1] = cytotoxicity in PAX8-dependent RMG-1 cells, dose response, cell-based, cherry-pick (AID 687029;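 active = signal drop whose fitted half-maximal concentration is at most twice the top valid dose, in every test run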;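 also: cells exposed to compound for 96 hours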)
[2] = cytotoxicity in IOSE-T80 ovarian epithelial cells, dose response, selectivity assay for PAX8 inhibitor project, cell-based, cherry-pick (AID 687032;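 active = fitted half-maximal concentration for viability loss no higher than twice the top valid dose, in every repeat run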;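 also: cells exposed to compound for 96 h before reading; 0% = neutral control wells and -100% = 2 µM mitoxantrone kill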)
[3] = non-specific cell cytotoxicity, dose response, cytotoxicity control for PAX8 inhibitor project, plate reader, dry powder samples (AID 743021)
[4] = IGROV1 ovarian cancer cell cytotoxicity, dose response, PAX8 inhibitor project, plate reader, dry powder samples (AID 743043);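 also: more negative means fewer viable cells or more cytotoxicity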
[5] = NIH:OVCAR-3 ovarian cancer cell cytotoxicity, dose response, PAX8 inhibitor project, plate reader, dry powder samples (AID 743044); details: max activity: at 35 µM, active compounds read low unless noted
[6] = IOSE-T80 ovarian epithelial cell cytotoxicity, dose response, cytotoxicity control for PAX8 inhibitor project, plate reader, dry powder samples (AID 743045);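 also: 0% = neutral control median and -100% = positive control median; more negative values mean more cell killing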
[7] = A2780 ovarian cancer cell cytotoxicity, dose response, cytotoxicity control, plate reader, dry powder samples (AID 743046);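 also: 0% = neutral control wells and -100% = cytotoxic reference compound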
[8] = cytotoxicity in OVCAR8 ovarian cancer cells, dose response, PAX8 project, cell-based, plate reader, dry powder samples (AID 743197)
[9] = A549 cell cytotoxicity, dose response, cytotoxicity control, plate reader, cherry-pick, antagonist series (AID 743412);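 also: 0% = neutral control wells and -100% = positive control wells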
[10] = HepG2 cell cytotoxicity, dose response, cytotoxicity control, plate reader, cherry-pick, antagonist series (AID 743416);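 also: 0% = neutral control wells and -100% = positive control wells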

Measured: max activity

COc1ccc(S(=O)(=O)Nc2ccc3c(c2)CC(=O)N([C@H](C)CO)C[C@H](C)[C@@H](CN(C)Cc2ccc(C(F)(F)F)cc2)O3)cc1
inactive: [1] | [2] | [3] | [4] | [5] -8.3% [at 8 µM, active compounds read low] | [6] | [7]

C[C@@H]1CCCCO[C@H](CN(C)C(=O)Nc2ccc(C(F)(F)F)cc2)[C@@H](C)CN([C@@H](C)CO)C(=O)c2cc(NS(=O)(=O)c3ccccc3)ccc2O1
inactive: [1] | [2] | [3] | [4] | [5] 27.6% [at 0.26 µM, active compounds read low] | [6] | [7] | [8]

Cc1ccccc1OCC(=O)Nc1cccc(C(=O)O)c1
not listed: [8]
inactive: all other assays above

C[C@H]1CN([C@@H](C)CO)C(=O)c2c(c3ccccc3n2C)-c2ccccc2CO[C@@H]1CN(C)S(=O)(=O)c1cccc(F)c1
inactive: [1] | [2] | [3] | [4] | [5] -21.9% | [6] | [7]

C[C@H]1CN([C@@H](C)CO)S(=O)(=O)c2ccc(C#CC3CCCC3)cc2O[C@@H]1CN(C)Cc1cccnc1
inactive: [1] | [2] | [3] | [4] | [6] | [7]

CC1(C)CC(=O)c2sc(NC(=O)CCS(=O)(=O)c3ccccc3)nc2C1
inactive: [1] | [2] | [3] | [4] | [5] | [7]

C[C@@H]1CN([C@@H](C)CO)C(=O)Cc2cc(NC(=O)NC3CCCCC3)ccc2O[C@H]1CN(C)Cc1ccc(-c2ccccc2)cc1
inactive: [1] | [2] | [3] | [4] | [6]

O=C(C[C@H]1C[C@@H]2c3cc(NS(=O)(=O)c4ccc(F)cc4)ccc3O[C@@H]2[C@@H](CO)O1)NCc1ccc(Oc2ccccc2)cc1
inactive: [1] | [2] | [3] | [4] | [5] 26.4% | [6] | [7] | [8]

C[C@@H]1CCCCO[C@H](CN(C)S(=O)(=O)c2ccc(Cl)cc2)[C@H](C)CN([C@@H](C)CO)C(=O)c2cc(NS(=O)(=O)c3ccc(F)cc3)ccc2O1
inactive: [1] | [2] | [3] | [4] | [5] -23.5% [at 8 µM, active compounds read low] | [6] | [7] | [8]

COc1ccc(CCN2C(=O)CSC2=S)cc1OC
inactive: [1] | [2] | [3] | [4] | [5] | [7]

C[C@@H]1CCCCO[C@@H](CN(C)Cc2ccc(Cl)c(Cl)c2)[C@H](C)CN([C@@H](C)CO)C(=O)c2cc(NC(=O)Nc3ccc(C(F)(F)F)cc3)ccc2O1
not listed: [5] | [9] | [10]
inactive: all other assays above

C[C@H]1CN([C@@H](C)CO)C(=O)Cc2cc(NC(=O)Nc3ccc4c(c3)OCO4)ccc2O[C@@H]1CN(C)Cc1ccc(-c2ccccc2)cc1
inactive: [1] | [2] | [3] | [4] | [5] -22.8% [at 16 µM, active compounds read low] | [6] | [7] | [8]

C[C@H]1CCCCO[C@@H](CN(C)Cc2ccc(Cl)c(Cl)c2)[C@@H](C)CN([C@@H](C)CO)C(=O)c2cc(NC(=O)Nc3ccc(C(F)(F)F)cc3)ccc2O1
inactive: [1] | [2] | [3] | [4] | [6]

O=C1/C(=C/c2cccc(Br)c2)SC(=S)N1CCC(=O)N(CCO)c1ccccc1
not listed: [8] | [9] | [10]
inactive: all other assays above

O=C(Nc1ccc(C(F)(F)F)cc1)Nc1ccc2c(c1)[C@H]1C[C@@H](CC(=O)N3CCc4ccccc4C3)O[C@H](CO)[C@H]1O2
inactive: [1] | [2] | [3] | [4] | [6] | [7]

C[C@@H]1CCCCO[C@H](CN(C)S(=O)(=O)c2ccc(Cl)cc2)[C@H](C)CN([C@@H](C)CO)C(=O)c2cc(N(C)C)ccc2O1
inactive: [1] | [2] | [3] | [4] | [5] 36.7% [at 16 µM, active compounds read low] | [6] | [7] | [8]

C[C@@H]1CCCCO[C@H](CN(C)CC2CCCCC2)[C@H](C)CN([C@@H](C)CO)C(=O)c2cc(NS(=O)(=O)c3ccc(Cl)cc3)ccc2O1
inactive: [1] | [2] | [3] | [4] | [5] 13.1% [at 0.5 µM, active compounds read low] | [6] | [7] | [8]

C[C@@H]1CCCCO[C@@H](CN(C)C(=O)Nc2ccc(C(F)(F)F)cc2)[C@H](C)CN([C@@H](C)CO)C(=O)c2cc(NC(=O)Nc3ccc(C(F)(F)F)cc3)ccc2O1
inactive: [1] | [2] | [3] | [4] | [5] -30.2% | [6] | [7] | [8]

C[C@@H]1CCCCO[C@H](CN(C)Cc2ccc3c(c2)OCO3)[C@@H](C)CN([C@@H](C)CO)C(=O)c2cc(NC(=O)Nc3ccc(C(F)(F)F)cc3)ccc2O1
inactive: [1] | [2] | [3] | [4] | [5] -12% | [6] | [7]

O=C(Nc1ccccc1)N1CCCCN2[C@H](C1)[C@@H](c1ccc(C#Cc3ccccc3)cc1)[C@@H]2CO
inactive: [1] | [2] | [3] | [4] | [6] | [7]

COc1ccc(S(=O)(=O)Nc2ccc3c(c2)C(=O)N([C@H](C)CO)C[C@@H](C)[C@@H](CN(C)Cc2ccc(C(F)(F)F)cc2)OCCCC[C@H](C)O3)cc1
not listed: [5] | [9] | [10]
inactive: all other assays above

CS(=O)(=O)Nc1ccc2c(c1)[C@@H]1C[C@H](CC(=O)NCc3ccc(Oc4ccccc4)cc3)O[C@@H](CO)[C@@H]1O2
not listed: [5] | [9] | [10]
inactive: all other assays above

Cc1noc(C)c1S(=O)(=O)Nc1ccc2c(c1)C(=O)N([C@@H](C)CO)C[C@H](C)[C@@H](CN(C)C(=O)Nc1ccc(C(F)(F)F)cc1)OCCCC[C@H](C)O2
inactive: [1] | [2] | [3] | [4] | [6] | [7]

C[C@@H]1CCCCO[C@H](CN(C)C(=O)Nc2ccc(F)cc2)[C@@H](C)CN([C@@H](C)CO)C(=O)c2cc(NS(=O)(=O)c3ccc(Cl)cc3)ccc2O1
inactive: [1] | [2] | [3] | [4] | [6] | [7]

C[C@@H]1CN([C@H](C)CO)S(=O)(=O)c2ccc(C#Cc3ccncc3)cc2O[C@H]1CN(C)C(=O)C1CCCCC1
not listed: [5] | [9] | [10]
inactive: all other assays above

C[C@@H]1CCCCO[C@@H](CN(C)C(=O)Nc2ccc(F)cc2)[C@H](C)CN([C@@H](C)CO)C(=O)c2cc(NC(=O)Nc3ccc(C(F)(F)F)cc3)ccc2O1
inactive: [1] | [2] | [3] | [4] | [5] -4.11% | [6] | [7] | [8]

C[C@@H]1CCCCO[C@H](CN(C)Cc2ccc(Cl)c(Cl)c2)[C@@H](C)CN([C@@H](C)CO)C(=O)c2cc(NC(=O)Nc3ccc(C(F)(F)F)cc3)ccc2O1
inactive: [1] | [2] | [3] | [4] | [6] | [7]

N#Cc1ccc(-c2ccc(C3[C@@H]4CN(C(=O)c5ccc6c(c5)OCO6)C[C@H]3N4)cc2)cc1 (some centres undefined)
not listed: [5] | [9] | [10]
inactive: all other assays above

C[C@@H]1CN([C@H](C)CO)C(=O)c2cc(NS(=O)(=O)c3ccc(Cl)cc3)ccc2O[C@@H](C)CCCCO[C@H]1CN(C)Cc1ccc(Cl)c(Cl)c1
not listed: [5] | [9] | [10]
inactive: all other assays above

C[C@@H]1CN([C@H](C)CO)C(=O)c2cc(NS(=O)(=O)c3ccc(Cl)cc3)ccc2O[C@@H](C)CCCCO[C@H]1CN(C)S(=O)(=O)c1ccc(Cl)cc1
inactive: [1] | [2] | [3] | [6]

C[C@@H]1CCCCO[C@H](CN(C)Cc2ccc(Cl)c(Cl)c2)[C@H](C)CN([C@@H](C)CO)C(=O)c2cc(NS(=O)(=O)c3ccc(Cl)cc3)ccc2O1
inactive: [1] | [2] | [3] | [6] | [7]

C[C@H]1CCCCO[C@@H](CN(C)S(=O)(=O)c2ccccc2)[C@@H](C)CN([C@@H](C)CO)C(=O)c2cc(NC(=O)Nc3ccc(C(F)(F)F)cc3)ccc2O1
inactive: [1] | [2] | [3] | [6] | [7]

C[C@@H]1CN([C@H](C)CO)C(=O)c2cc(NS(=O)(=O)c3cccs3)ccc2O[C@@H](C)CCCCO[C@@H]1CN(C)Cc1ccc(Cl)c(Cl)c1
inactive: [1] | [2] | [3] | [6]

CC(C)CC#Cc1ccc2c(c1)O[C@@H](CN(C)Cc1ccncc1)[C@H](C)CN([C@H](C)CO)S2(=O)=O
inactive: [1] | [2] | [3] | [4] | [7]

C[C@H]1CCCCO[C@H](CN(C)C(=O)c2ccccc2)[C@@H](C)CN([C@@H](C)CO)C(=O)c2cc(NC(=O)Nc3ccc(C(F)(F)F)cc3)ccc2O1
inactive: [1] | [2] | [3] | [6] | [7]
